Measurements: PubChem BioAssay (Tox21)
Results filed as inconclusive are left out. The source made the active and inactive calls. The call rests on the fitted dose curve; in most records, active means well fitted curve in the direction sought with a large enough effect in the repeat runs; inconclusive means weak or mixed curves; inactive means no such curve, though single readings can be large; an effect the other way counts as inactive or inconclusive.

Assays:
[1] = qHTS RealTime-Glo MT Cell Viability Assay in HepG2 cells - 24 hour (AID 1224867); further: nearly all actives have a fitted effect of over 50% in size
Method in brief: (§1)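 Tox21 10K library screened in qHTS format on HepG2 cells carrying RealTime-Glo reagents. Compounds were added after a 5 h preincubation, and the luminescent signal from continuous culture was measured repeatedly during 40 h treatment.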

[2] = A CellTox Green Cytotoxicity Assay to monitor cytotoxicity in HEK293 cells - 0 hour (AID 1224869); further: nearly all actives have a fitted effect of over 50% in size
Method in brief: (§2)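 HEK293 cells, 600/well, were preincubated 5 hours and then exposed to compounds at 37 C for up to 40 hours. A cell-impermeant cyanine dye staining dead-cell DNA was read by fluorescence at 0, 8, 16, 24, 32 and 40 h time points.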

[3] = qHTS RealTime-Glo MT Cell Viability Assay in HepG2 cells - 40 hour (AID 1224870); further: nearly all actives have a fitted effect of over 50% in size
Method in brief: (§3)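 HepG2 cells (600/well) mixed with RealTime-Glo MT reagent, settled 5 h at 37 C/5% CO2 before compound addition. Nonlytic NanoLuc luminescence from viable-cell prosubstrate reduction read repeatedly during 40 h treatment at 37 C.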

[4] = A CellTox Green Cytotoxicity Assay to monitor cytotoxicity in HEK293 cells - 40 hour (AID 1224871); further: nearly all actives have a fitted effect of over 45% in size
Method in brief: as §2

[5] = qHTS RealTime-Glo MT Cell Viability Assay in HEK293 cells - 16 hour (AID 1224872); further: top concentration of the series differs between compounds; nearly all actives have a fitted effect of over 50% in size
Method in brief: (§4)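 Luminescence generated by NanoLuc from substrate produced by living HEK293 cells served as the viability signal. Each value reflects the reading at its stated time point during continuous 40 h compound exposure at 37 C.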

[6] = qHTS RealTime-Glo MT Cell Viability Assay in HepG2 cells - 8 hour (AID 1224873); further: nearly all actives have a fitted effect of over 55% in size
Method in brief: as §3

[7] = A CellTox Green Cytotoxicity Assay to monitor cytotoxicity in HEK293 cells - 24 hour (AID 1224875); further: series mostly up to about 77 µM; nearly all actives have a fitted effect of over 45% in size
Method in brief: as §2

[8] = A CellTox Green Cytotoxicity Assay to monitor cytotoxicity in HepG2 cells - 16 hour (AID 1224876); further: nearly all actives have a fitted effect of over 45% in size
Method in brief: (§5)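 HepG2 cells, 600/well, preincubated 5 h with CellTox Green dye, then exposed to Tox21 compounds in DMSO at 37 C for up to 40 h. Dead-cell DNA fluorescence read at the indicated time point.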

[9] = qHTS RealTime-Glo MT Cell Viability Assay in HepG2 cells - 32 hour (AID 1224877); further: nearly all actives have a fitted effect of over 55% in size
Method in brief: as §1

[10] = A CellTox Green Cytotoxicity Assay to monitor cytotoxicity in HepG2 cells - 24 hour (AID 1224878); further: nearly all actives have a fitted effect of over 45% in size
Method in brief: as §5

[11] = A CellTox Green Cytotoxicity Assay to monitor cytotoxicity in HepG2 cells - 40 hour (AID 1224879); further: nearly all actives have a fitted effect of over 40% in size
Method in brief: as §5

[12] = qHTS RealTime-Glo MT Cell Viability Assay in HEK293 cells - 0 hour (AID 1224880)
Method in brief: (§6)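 600 cells/well were plated with the nonlytic NanoLuc/prosubstrate reagent, pre-incubated 5 h, then given 23 nL of compound in DMSO. Incubation at 37 C for 40 h, with luminescence from viable-cell-reduced substrate read repeatedly from 0 h.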

[13] = A CellTox Green Cytotoxicity Assay to monitor cytotoxicity in HEK293 cells - 32 hour (AID 1224881); further: nearly all actives have a fitted effect of over 40% in size
Method in brief: as §2

[14] = A CellTox Green Cytotoxicity Assay to monitor cytotoxicity in HepG2 cells - 0 hour (AID 1224882); further: nearly all actives have a fitted effect of over 35% in size
Method in brief: as §5

[15] = A CellTox Green Cytotoxicity Assay to monitor cytotoxicity in HepG2 cells - 32 hour (AID 1224883); further: nearly all actives have a fitted effect of over 50% in size
Method in brief: as §5

[16] = A CellTox Green Cytotoxicity Assay to monitor cytotoxicity in HEK293 cells - 8 hour (AID 1224884); further: nearly all actives have a fitted effect of over 35% in size
Method in brief: as §2

[17] = qHTS RealTime-Glo MT Cell Viability Assay in HepG2 cells - 16 hour (AID 1224885); further: nearly all actives have a fitted effect of over 50% in size
Method in brief: as §1

[18] = qHTS RealTime-Glo MT Cell Viability Assay in HEK293 cells - 24 hour (AID 1224886)
Method in brief: as §4

[19] = qHTS RealTime-Glo MT Cell Viability Assay in HEK293 cells - 32 hour (AID 1224868)
Method in brief: as §4

[20] = qHTS RealTime-Glo MT Cell Viability Assay in HEK293 cells - 40 hour (AID 1224874); details: RealTime-Glo luminescence; max response: active compounds read low; further: nearly all actives have a fitted effect of over 50% in size
Method in brief: as §6
On the % scale 0 is the no-effect control and ±100 the full control effect.

CCCCCCCCCCCCCCC(=O)NC(CO)CCCCCCCCCCCCCC (stereo unspecified)
inactive: outcome [1] | Potency [2] | outcome [3] | Potency [4] | Potency [5] | outcome [6] | Potency [7] | Potency [8] | outcome [9] | Potency [10] | Potency [11] | Potency [12] | Potency [13] | Potency [14] | Potency [15] | Potency [16] | outcome [17] | Potency [18]

C/C=C(\C)C(=O)OCCc1ccccc1
inactive: outcome [1] | Potency [2] | outcome [3] | Potency [5] | outcome [6] | Potency [8] | outcome [9] | Potency [10] | Potency [11] | Potency [12] | Potency [14] | Potency [15] | outcome [17] | Potency [18]

CCCCCCCCCCCCCCCCCC#N
inactive: Potency [19] | Potency [2] | outcome [3] | Potency [4] | Potency [5] | outcome [6] | max response [20] -5.42% | Potency [7] | outcome [9] | Potency [10] | Potency [11] | Potency [12] | Potency [13] | Potency [14] | Potency [15] | Potency [16] | outcome [17] | Potency [18]

O=C(O)c1cc2ccccc2nc1C(=O)O
inactive: Potency [19] | Potency [2] | Potency [4] | Potency [5] | outcome [6] | max response [20] -2.29% | Potency [7] | Potency [8] | Potency [10] | Potency [11] | Potency [12] | Potency [13] | Potency [14] | Potency [15] | Potency [16] | outcome [17] | Potency [18]

CC(=O)OCC(=O)Nc1cc(C#N)cc(NC(=O)COC(C)=O)c1Cl
inactive: Potency [19] | Potency [2] | Potency [4] | Potency [5] | outcome [6] | max response [20] 0.686% | Potency [7] | Potency [8] | Potency [10] | Potency [11] | Potency [12] | Potency [13] | Potency [14] | Potency [15] | Potency [16] | outcome [17] | Potency [18]

CCOCCOCC
inactive: Potency [19] | Potency [2] | outcome [3] | Potency [4] | outcome [6] | max response [20] 2.51% | Potency [7] | Potency [8] | outcome [9] | Potency [10] | Potency [11] | Potency [12] | Potency [13] | Potency [14] | Potency [15] | Potency [16] | outcome [17] | Potency [18]

Cn1c(=O)c2[nH]c(Br)nc2n(C)c1=O
inactive: Potency [19] | Potency [2] | outcome [3] | Potency [4] | outcome [6] | Potency [7] | Potency [8] | outcome [9] | Potency [10] | Potency [11] | Potency [12] | Potency [13] | Potency [14] | Potency [15] | Potency [16] | outcome [17] | Potency [18]

CN(C)CC/C=C1/c2ccccc2COc2ccc(CC(=O)O)cc21
inactive: Potency [2] | Potency [4] | Potency [7] | Potency [8] | Potency [10] | Potency [11] | Potency [13] | Potency [14] | Potency [15] | Potency [16]

Cc1ccccc1C(N)=O
inactive: Potency [19] | Potency [2] | outcome [3] | Potency [4] | outcome [6] | max response [20] 3% | Potency [7] | Potency [8] | outcome [9] | Potency [10] | Potency [11] | Potency [12] | Potency [13] | Potency [14] | Potency [15] | Potency [16] | outcome [17] | Potency [18]

OCC1(CO)COCOC1
inactive: Potency [2] | outcome [3] | Potency [4] | Potency [5] | outcome [6] | max response [20] -1.51% | Potency [7] | Potency [8] | outcome [9] | Potency [11] | Potency [12] | Potency [13] | Potency [14] | Potency [16] | outcome [17] | Potency [18]

OC1OCCOC1O (stereo unspecified)
inactive: Potency [19] | Potency [2] | Potency [4] | Potency [5] | outcome [6] | max response [20] 9.9% | Potency [8] | outcome [9] | Potency [10] | Potency [11] | Potency [12] | Potency [13] | Potency [14] | Potency [15] | Potency [16] | outcome [17] | Potency [18]

C/C=C(\C)C(C)=O
inactive: Potency [19] | Potency [2] | outcome [3] | Potency [4] | Potency [5] | outcome [6] | Potency [8] | outcome [9] | Potency [10] | Potency [11] | Potency [13] | Potency [14] | Potency [15] | Potency [16] | outcome [17] | Potency [18]

N[C@@H](Cc1ccc(O)cc1)C(=O)O
inactive: activity change, negative = cytotoxic [19] -0.171% [at 6.97 µM] | cytotoxicity [2] 1.14% [at 6.97 µM] | activity change, negative = cytotoxic [3] 1.47% [at 6.97 µM] | cytotoxicity increase [4] -0.009% [at 6.97 µM] | viability change, negative = cytotoxic [6] 0.728% [at 6.97 µM] | max response [20] -1.3% | activity change [7] 2.02% [at 6.97 µM, active compounds read high] | cytotoxicity increase [8] -12.3% [at 6.97 µM] | activity change, negative = cytotoxic [9] -0.0666% [at 6.97 µM] | cytotoxicity [10] -12.9% [at 6.97 µM] | cytotoxicity increase [11] -8.31% [at 6.97 µM] | activity change, negative = cytotoxicity [12] 4.85% [at 6.97 µM] | cytotoxicity increase [13] 4.36% [at 6.97 µM] | cytotoxicity [14] 1.32% [at 6.97 µM] | cytotoxicity increase [15] -9.11% [at 6.97 µM] | cytotoxicity increase [16] -1.4% [at 6.97 µM] | activity change, negative = cytotoxic [17] 0.618% [at 6.97 µM] | activity change, negative = cytotoxicity [18] -0.381% [at 6.97 µM]

Cc1c(N)cccc1Cl
inactive: Potency [19] | Potency [2] | outcome [3] | Potency [4] | Potency [5] | outcome [6] | Potency [8] | outcome [9] | Potency [10] | Potency [11] | Potency [12] | Potency [13] | Potency [14] | Potency [15] | Potency [16] | outcome [17] | Potency [18]
